Results as given in the supplement of paper PMC10338343.
± gives the standard deviation.

Columns and labels:
[1] = system: MILI (PIWIL2) piRISC loaded with L1MC piRNA (26 nt); test: pre-steady-state target cleavage rate (min^-1); guide: L1MC piRNA 5'p-UAACUAAAUACUAUGCAAGCUGUAGG; higher = faster piRNA-guided slicing of the target;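 further: 1 nM active piRISC with 0.1 nM target library at 33 °C single turnover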
Procedure, shortened: (§1)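 In this Cleave-'n-Seq assay, uncleaved targets were sequenced and normalised to depth and to weakly complementary targets. They came from a transcribed, DNA-blocked target RNA library […] mixed with 1 nM active affinity-purified piRISC carrying one synthetic guide, with or without 500 nM GTSF1 partner protein, in HEPES–potassium acetate buffer at 33 °C for 0–8 or 0–960 min. After three trials were pooled and k3 was capped at 0.0001 min^-1, the pre-steady-state cleavage rate was obtained from a burst-and-steady-state fit.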

[2] = system: EfPiwi piRISC loaded with L1MC piRNA (26 nt); test: pre-steady-state target cleavage rate (min^-1); auxiliary factor: none (no Gtsf1); guide: L1MC piRNA 5'p-UAACUAAAUACUAUGCAAGCUGUAGG; higher = faster piRNA-guided slicing of the target
Procedure, shortened: as §1

[3] = system: EfPiwi piRISC loaded with L1MC piRNA (26 nt); test: pre-steady-state target cleavage rate (min^-1); auxiliary factor: 500 nM Ephydatia muelleri Gtsf1; guide: L1MC piRNA 5'p-UAACUAAAUACUAUGCAAGCUGUAGG; MIWI and MILI are mouse PIWI proteins and EfPiwi is from a freshwater sponge; tags in brackets are library labels; higher = faster piRNA-guided slicing of the target
Procedure, shortened: as §1

[4] = auxiliary factor: 500 nM mouse GTSF1
[5] = auxiliary factor: none (no GTSF1)

Row | Sequence | pre-steady-state target cleavage rate [1, 4] | pre-steady-state target cleavage rate [2] | pre-steady-state target cleavage rate [1, 5] | pre-steady-state target cleavage rate [3]
1 | UCCUGGAUCAGGUUGCAUAGUAUUUUCAAA | 0.07 ± 0.023 | < 0.0001 |  | 
2 | UCCUGGAUGUCGAAGCUAUAGUAUUUAGUUA |  | < 0.0001 |  | 
3 | UCCUGGAUGUCGAAGCAAAGUAUUUACUUA |  | < 0.0001 |  | 
4 | UCCUGGAUGUCGAUCCAUAGUAUUUACUUA |  | < 0.0001 |  | 
5 | UCCUGGAUGUGCUUGCAAAGUAUUUUGUUA | 0.0179 ± 0.0057 | < 0.0001 |  | 
6 | UCCUCCUACAGCUUGCAUAGUAUUGUAGUUA | 0.166 ± 0.045 | < 0.0001 |  | 
7 | UCCUGGAUGUCGUUGCAUAGUAUUUAGCUA |  | < 0.0001 |  | 
8 | UCCUGCUACAGCUUGCAAUCUAUUUUCAAA | 0.00419 ± 0.0036 | < 0.0001 |  | 
9 | UCCUGGAUGUCGUUCCAUAGUAUAUAGUUA |  | < 0.0001 |  | 
10 | UCCUGGAUGUCGAAGGAUAGUAUUUUGUUA |  | < 0.0001 |  | 
11 | UCCUGGAUGUCGAUGCAUAGAAUUUAGUAA |  | < 0.0001 |  | 
12 | UCCUCCUACAGCUUGCAAUCUAUUUUCAAA | 0.0216 ± 0.0095 | < 0.0001 |  | 
13 | UCCUGGAACAGCUUGCUAUCAUAAAUCAAA [g15:g23:cont:t1A] |  | < 0.0001 | < 0.0001 | 
14 | UCCUGGAACAGCUUGCAUUCUAUUUACAAA |  | < 0.0001 |  | 
15 | UCCUGGAUGUCCUUGCAUAGUAUUUCAGUUA | 0.0665 ± 0.022 | < 0.0001 |  | 
16 | UCCUGCUACAGCUUGCAAUCAUAAAUCAAA [g14:g25:cont:t1A] |  | < 0.0001 |  | 
17 | UCCUGGAUGUCCUUGCAUAGUUUUUAGUAA | 0.013 ± 0.0043 | < 0.0001 |  | 
18 | UCCUGGAUGUCGAACGAGUAGUAUUUAGUUA |  | < 0.0001 | < 0.0001 | 
19 | UCCUGGUACAGCUUGCAUAGAAUUUACUUA | 0.0206 ± 0.011 | < 0.0001 |  | 
20 | UCCUGGAUCAGGAAGCAUAGUAUUUUCAAA |  | < 0.0001 |  | 
21 | UCCUGGAUCAGCUUGGAUACUAUUUAGUUA | 0.0383 ± 0.01 | < 0.0001 |  | 
22 | UCCUGGAUGUCGAAGGAUAGUAUUUAGUUA |  | < 0.0001 |  | 
23 | UCCUGGAUGUCCUUGCAUACAAUUUAGUUA |  | < 0.0001 | 0.00248 ± 0.0024 | 
24 | UCCUGGAUGUCGUAGCAUAGUAUUUUGUUA | 0.0314 ± 0.01 | < 0.0001 |  | 
25 | UCCUGGAUGUCGAACGUAUGUGAUUUAGUUA |  | < 0.0001 |  | 
26 | UCCUCCUACAGCUUGCAUUCUAUUUUCAAA | 0.0147 ± 0.0054 | < 0.0001 |  | 
27 | UCCUGGAACACCUUGCAUAGUAUUUUCAAA | 0.0441 ± 0.015 | < 0.0001 |  | 

Row | Sequence | pre-steady-state target cleavage rate [1, 4] | pre-steady-state target cleavage rate [2] | pre-steady-state target cleavage rate [1, 5] | pre-steady-state target cleavage rate [3]
28 | UCCUGGAACAGCUUCCAUAGUAUUAAGUUA |  | < 0.0001 |  | 
29 | UCCUGGAUGUCGAACGUUAGUAAAUAGUUA |  | < 0.0001 |  | 
30 | UCCUGGAUGUCGAUGCAUCAGUAUUUAGUUA |  | < 0.0001 |  | 
31 | UCCUGGAUGUCGAAGCAUAGUAUUUAGAUA | 0.00991 ± 0.0044 | < 0.0001 |  | 
32 | UCCUGGAUGUCGAACGUAUGUAUUUGAGUUA |  | < 0.0001 |  | 
33 | UCCUGGAUGUCGAAGCAUAGUAUUUAGCUA |  | < 0.0001 |  | 
34 | UCCUGGAUGUCGAUGCAUACUUUUUAGUUA |  | < 0.0001 |  | 
35 | UCCUGCUACAGCUUGCAUAGAAUUUUCAAA | 0.0169 ± 0.0066 | < 0.0001 |  | 
36 | UCCUGGAUGUGCUUGCGUAGUAUUUAGUUA | 0.0451 ± 0.013 | 0.00427 ± 0.0042 | 0.0145 ± 0.0037 | 
37 | UCCUGGAUCAGCUUGCAUAUUAUUUAGUUA | 0.0736 ± 0.0095 | 0.00536 ± 0.0048 |  | 0.0367 ± 0.011
38 | UCCUGCUACAGGUUGCAUAGUAUUUACAAA | 0.0112 ± 0.0054 | < 0.0001 |  | 0.00244 ± 0.0017
39 | UCCUGGAUGUCGAAGCAUAGUAUUUAGUCA | 0.0245 ± 0.0057 | < 0.0001 | 0.00315 ± 0.0019 | 
40 | UCCUGGAUCAGCUUGCAUAGUACUUAGUUA | 0.237 ± 0.018 | 0.0113 ± 0.0052 | 0.00683 ± 0.0023 | 0.0145 ± 0.0031
41 | UCCUGGAUGAGCUUGCAAAGUAUAUAGUUA | 0.148 ± 0.02 | < 0.0001 | 0.00576 ± 0.0029 | 
42 | UCCUGGAUGAGCUUGCAUAGUAUUAUAGUUA | 0.185 ± 0.022 | 0.0249 ± 0.011 | 0.00494 ± 0.0026 | 0.0159 ± 0.0056
43 | UCCUGGUUCUGCUUGCAUAGUAUUUAGUUA | 0.186 ± 0.024 | 0.00563 ± 0.0047 | 0.00814 ± 0.0033 | 0.0355 ± 0.011
44 | UCCUGGAUGUCGAACGUUAGUAUCUAGUUA |  | < 0.0001 |  | < 0.0001
45 | UCCUGGAACAGCUUGCAUAGUAUUAUGAAA | 0.0563 ± 0.02 | < 0.0001 |  | 0.00336 ± 0.0021
46 | UCCUGGAACAGCUUGCAUCGUAUUUAGUUA | 0.0882 ± 0.013 | 0.00791 ± 0.0048 | 0.00682 ± 0.0024 | 0.0172 ± 0.0048
47 | UCCUGGAUCAGCUUGCAUAGUAGUUUAGUUA | 0.216 ± 0.02 | 0.011 ± 0.0045 | 0.00969 ± 0.0027 | 0.0107 ± 0.0033
48 | UCCUGGAUGUCGAACGUAUCUAUUUAGAAA [g4:g10:cont:t1A] |  | < 0.0001 |  | < 0.0001
49 | UCCUCCUACAGCUUGGAUACUAUUUAGUUA | 0.0539 ± 0.0095 | 0.00497 ± 0.0037 |  | 0.0118 ± 0.0031
50 | UCCUGGAUGUCGAAGCAUAGUAUUUGUUA |  | < 0.0001 | < 0.0001 | 
51 | UCCUGGAUCAGCUUGCAUAGUAUGUAGUUA | 0.202 ± 0.018 | 0.0179 ± 0.0092 | 0.00457 ± 0.0024 | 0.0171 ± 0.0042
52 | UCCUGGAAGAGCUUGCAUACUAUUUAGUUA | 0.0778 ± 0.014 | 0.00581 ± 0.0041 | 0.00312 ± 0.0024 | 0.00438 ± 0.0026
53 | UCCUGGAAGUGCUUGCAUAGUAUUUAGAAA | 0.00889 ± 0.0052 | < 0.0001 |  | 0.00379 ± 0.0018
54 | UCCUGGUUACAGCUUGCAUAGUAUUUAGUUA | 0.256 ± 0.025 | 0.00968 ± 0.0057 | 0.03 ± 0.0078 | 0.0881 ± 0.021

Row | Sequence | pre-steady-state target cleavage rate [1, 4] | pre-steady-state target cleavage rate [2] | pre-steady-state target cleavage rate [1, 5] | pre-steady-state target cleavage rate [3]
55 | UCCUGGAUGUCGAAGCAUAGUUUUUAGUUA | 0.00892 ± 0.0039 | < 0.0001 | 0.00397 ± 0.0017 | 
56 | UCCUGCUACAGCUUGGUAAGUAUUUAGAAA | 0.0107 ± 0.0045 | < 0.0001 |  | 
57 | UCCUGGAUGUGCAUGCAUAGUAUUUAGAUA | 0.146 ± 0.032 | < 0.0001 |  | 
58 | UCCUGGAUCAGCUUGCAUAGCAUUUAGUUA | 0.08 ± 0.012 | 0.00546 ± 0.0038 | 0.00359 ± 0.0025 | 0.00774 ± 0.0021
59 | UCCUGGAUCACGUUGCAUAGUAUUUAGAAA | 0.128 ± 0.022 | < 0.0001 | 0.00275 ± 0.0027 | 0.00652 ± 0.0044
60 | UCCUGGAUGUCGAUGCAUCGUAUUUAGUUA | 0.0238 ± 0.0073 | < 0.0001 | 0.00865 ± 0.0025 | 
61 | UCCUGGAUGUCCUUGCAUAGUAAUUACUUA | 0.0143 ± 0.0067 | < 0.0001 |  | 
62 | UCCUGGUACAGCUUGGUUAGUAUUUAGAAA | 0.043 ± 0.016 | < 0.0001 |  | 
63 | UCCUGGAUGUCGAAGCAUAGUAUUUAGUUU [g2:g16:cont:t1U] | 0.0307 ± 0.0082 | < 0.0001 | 0.00447 ± 0.0018 | 
64 | UCCUGGUACAGCUUGCAUAGUAUUUAAGUUA | 0.22 ± 0.041 | 0.00555 ± 0.0052 | 0.0123 ± 0.0043 | 
65 | UCCUGGAUGAGCUUGCAUAGUCUUUAGUUA | 0.0764 ± 0.012 | 0.0128 ± 0.0056 | 0.00627 ± 0.0022 | 0.0107 ± 0.0033
66 | UCCUGGAUGUGCUUGCAUAGUAUCUUAGUUA | 0.135 ± 0.019 | 0.0107 ± 0.0064 | 0.0069 ± 0.0028 | 
67 | UCCUGGAUCAGCUUGCAUAGUGUUUAGUUA | 0.2 ± 0.018 | 0.00696 ± 0.0045 | 0.00361 ± 0.003 | 0.0156 ± 0.0035
68 | UCCUGCUACAGCUUGCAUAGUAUUAUGAAA | 0.0843 ± 0.025 | < 0.0001 |  | 0.00355 ± 0.0023
69 | UCCUGGAACUCGUUGCAUAGUAUUUAGUUA | 0.154 ± 0.018 | < 0.0001 | 0.00417 ± 0.0024 | 0.00531 ± 0.0017
70 | UCCUGGAUGUCCUUGCAAAGUAAUUAGUUA | 0.018 ± 0.0064 | < 0.0001 | 0.00522 ± 0.0014 | 
71 | UCCUGGAUGAGCUUGCAUAGUACUUAGUUA | 0.127 ± 0.018 | 0.00448 ± 0.0039 | 0.00646 ± 0.0022 | 
72 | UCCUGGAACAGCUUGGAUUGUAUUUAGUUA | 0.0767 ± 0.011 | < 0.0001 | 0.00295 ± 0.0026 | 
73 | UCCUCCUACACGAUGCAUAGUAUUUACAAA | 0.122 ± 0.021 | < 0.0001 |  | 
74 | UCCUGGAUGUCGAACCAUAGUUUUAGUUA |  | < 0.0001 |  | < 0.0001
75 | UCCUGGAUGUCGAACGUUAGUAUUUAGAUA |  | < 0.0001 |  | < 0.0001
76 | UCCUGGAUGUCGAACGAAAGUAUUUUGUUA |  |  | < 0.0001 | 
77 | UCCUGGAUGUCGUUGCAUAGUGAUUUAGUUA |  |  | 0.0042 ± 0.0032 | 
78 | UCCUGGUAGUCCUUGCAUAGUAUUUUCAAA | 0.0125 ± 0.0059 |  |  | 
79 | UCCUGGAACAGCUUGGAUACUAUUUAGUUA | 0.0744 ± 0.017 |  |  | 
80 | UCCUGGUACAGCUUGCAUAGUAAAUAGAAA | 0.081 ± 0.025 |  |  | 
